PubChem BioAssay
The source made the active and inactive calls.

Key:
[1] = small molecules captured by biotinylated probe aFSTL3 – biochemical, small-molecule microarray, fluorescence 635/667, stem cell growth factor project, primary screen (AID 1064); conditions: higher = more signal;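 further: measures binding of the biotinylated anti-FSTL3 antibody to printed compounds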
[2] = binders from COS7 lysate, DM2A8 probe, primary screen, torsin A project, cell lysate, small-molecule microarray, fluorescence 635/667 (AID 1065); conditions: higher = more signal, COS7 lysate expressing mutant human TOR1A
[3] = small molecules captured by biotinylated probe aFGF2 – biochemical, small-molecule microarray, fluorescence 635/667, stem cell growth factor project, primary screen (AID 1067); conditions: higher = more signal;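 further: measures binding of biotinylated aFGF2 protein to printed compounds on slides; z-score merges feature fluorescence and signal-to-noise across triplicate slides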
[4] = small molecules captured by biotinylated probe aFGF10 – biochemical, small-molecule microarray, fluorescence 635/667, stem cell growth factor project, primary screen (AID 1071); conditions: higher = more signal;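 further: score merges 667 nm spot intensity and signal to noise from triplicate slides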
[5] = target: Neurogenic locus notch homolog protein 2 (Homo sapiens) (UniProt Q04721); test: small molecules binding Notch2 protein – biochemical, small-molecule microarray, 635 nm fluorescence, stem cell growth factors, primary screen (AID 1073); conditions: higher = more signal
[6] = target: Pro-neuregulin-1, membrane-bound isoform (Homo sapiens) (UniProt Q02297); test: small molecules binding neuregulin-1 protein – biochemical, small-molecule microarray, fluorescence 635/667, psychiatric disease protein project, primary screen (AID 1075); conditions: NRG1 binding, 635 nm fluorescence, higher = more signal;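 further: score combines 667 nm spot fluorescence with signal to noise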
[7] = test system: Neuregulin-1 EGF-like domain; test: small molecules binding NRG1 EGF domain – biochemical, small-molecule microarray, 635 nm fluorescence, primary screen (AID 1081); conditions: higher = more signal;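 further: binding of the protein to compounds printed on small-molecule microarray slides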
[8] = FRG1 expression reporter modulators in myotubes – cell-based, C2C12 myotubes, firefly/Renilla luciferase, luminescence, FRG1 inhibition for FSHD, primary screen (AID 1084); conditions: FRG1 promoter luciferase, higher = more signal, called active from +8 up or from −8 down
[9] = small molecules captured by biotinylated probe aFST – biochemical, small-molecule microarray, fluorescence 635/667, stem cell growth factor project, primary screen (AID 1086); conditions: higher = more signal;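 further: score merges 667 nm fluorescence with signal-to-noise of each printed compound spot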
[10] = binders of probe aHhip on microarray, primary screen, stem cell growth factor project, biochemical, small-molecule microarray, fluorescence 635/667 (AID 1087); conditions: higher = more signal;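 further: score merges spot fluorescence at 667nm with spot signal to noise ratio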
[11] = test system: PRMT1 (protein arginine N-methyltransferase 1); test: small molecules binding arginine methyltransferase PRMT1 – biochemical, small-molecule microarray, 635 nm fluorescence, primary screen (AID 1088); conditions: higher = more signal;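 further: binding of Prmt1 protein to compounds spotted on small-molecule microarray slides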
[12] = growth effects on S. cerevisiae YJM789 – YJM789 clinical isolate, OD600, 24 h, basal, primary screen (AID 1089); conditions: higher = more signal, called active from +8 up or from −8 down;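 further: growth of clinical yeast isolate S. cerevisiae YJM 789 seeded 1000 cells per well; test concentration not given here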
[13] = S. pombe growth modifiers, basal conditions – strain 972, OD600, 24 h, no modulator, primary screen (AID 1090);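 further: basal condition with compound alone and no growth modifier present; test concentration not given here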; conditions: S. pombe 972 growth, higher = more signal, called active from +8 up or from −8 down
[14] = budding yeast growth modifiers under rapamycin – strain BY4716, OD600, 96 h, primary screen (AID 1091); further: test concentration not given here; conditions: S. cerevisiae BY4716 + rapamycin, higher = more signal, called active from +8 up or from −8 down
[15] = target: Torsin-1A-interacting protein 2 (Homo sapiens) (UniProt Q8NFQ8); test: small molecules binding lysate-expressed LULL1 – cell lysate, human LULL1 lysate, 635/667 nm fluorescence, primary screen (AID 1092); conditions: small-molecule microarray, hLULL1 lysate binding, 635 nm fluorescence; higher = more signal;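 further: probe is lysate of COS7 cells overexpressing human LULL1; score merges per-feature 667 nm fluorescence with signal-to-noise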
[16] = optical density change of DRC41 E. coli – strain DRC41, OD650, 24 h, E. coli filamentation project, primary screen (AID 1093);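 further: MC1000 strain lacking acrAB efflux and sulA so SOS filamentation is blocked; test concentration not given here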; conditions: E. coli DRC41 growth, higher = more signal, called active from +8 up or from −8 down
[17] = probe aLefty2 binding to arrayed compounds – biochemical, biotinylated probe, 635/667 nm fluorescence, primary screen (AID 1094); conditions: small-molecule microarray, higher = more signal;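 further: score merges spot fluorescence near 667 nm with spot signal-to-noise ratio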
[18] = test system: Noggin (protein binding on small-molecule microarray); test: small molecules binding Noggin protein – biochemical, 635/667 nm fluorescence, primary screen (AID 1095); conditions: 635 nm fluorescence, higher = more signal;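 further: score merges 667 nm feature fluorescence with signal to noise over triplicate slides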
[19] = target: Neurogenic locus notch homolog protein 3 (Homo sapiens) (UniProt Q9UM47); test: small molecules binding NOTCH3 protein – biochemical, 635/667 nm fluorescence, primary screen (AID 1096); conditions: small-molecule microarray, 635 nm fluorescence, higher = more signal
[20] = probe aEGFR binding to arrayed compounds – biochemical, biotinylated probe, 635/667 nm fluorescence, primary screen (AID 1097); conditions: small-molecule microarray, higher = more signal;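 further: probe is a biotinylated anti-EGFR antibody binding compounds printed on slides; score combines fluorescence near 667 nm and signal to noise of each spot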

Torsin-1A-interacting protein 2 (Homo sapiens), sequence (Q8NFQ8 whole entry, looked up): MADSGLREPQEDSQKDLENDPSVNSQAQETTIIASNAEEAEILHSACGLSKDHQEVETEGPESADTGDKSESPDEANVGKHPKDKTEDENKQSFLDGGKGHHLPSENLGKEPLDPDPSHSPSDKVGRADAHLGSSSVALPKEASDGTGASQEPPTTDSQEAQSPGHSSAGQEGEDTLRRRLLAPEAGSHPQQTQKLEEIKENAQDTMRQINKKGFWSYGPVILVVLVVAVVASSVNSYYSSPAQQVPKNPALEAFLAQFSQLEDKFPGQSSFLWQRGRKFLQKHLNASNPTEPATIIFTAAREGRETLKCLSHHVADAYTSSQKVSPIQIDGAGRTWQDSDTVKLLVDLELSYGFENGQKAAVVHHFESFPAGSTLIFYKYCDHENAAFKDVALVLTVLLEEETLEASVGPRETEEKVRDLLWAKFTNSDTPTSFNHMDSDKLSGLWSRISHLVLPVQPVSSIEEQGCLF
Neurogenic locus notch homolog protein 3 (Homo sapiens), sequence (Q9UM47 whole entry, looked up): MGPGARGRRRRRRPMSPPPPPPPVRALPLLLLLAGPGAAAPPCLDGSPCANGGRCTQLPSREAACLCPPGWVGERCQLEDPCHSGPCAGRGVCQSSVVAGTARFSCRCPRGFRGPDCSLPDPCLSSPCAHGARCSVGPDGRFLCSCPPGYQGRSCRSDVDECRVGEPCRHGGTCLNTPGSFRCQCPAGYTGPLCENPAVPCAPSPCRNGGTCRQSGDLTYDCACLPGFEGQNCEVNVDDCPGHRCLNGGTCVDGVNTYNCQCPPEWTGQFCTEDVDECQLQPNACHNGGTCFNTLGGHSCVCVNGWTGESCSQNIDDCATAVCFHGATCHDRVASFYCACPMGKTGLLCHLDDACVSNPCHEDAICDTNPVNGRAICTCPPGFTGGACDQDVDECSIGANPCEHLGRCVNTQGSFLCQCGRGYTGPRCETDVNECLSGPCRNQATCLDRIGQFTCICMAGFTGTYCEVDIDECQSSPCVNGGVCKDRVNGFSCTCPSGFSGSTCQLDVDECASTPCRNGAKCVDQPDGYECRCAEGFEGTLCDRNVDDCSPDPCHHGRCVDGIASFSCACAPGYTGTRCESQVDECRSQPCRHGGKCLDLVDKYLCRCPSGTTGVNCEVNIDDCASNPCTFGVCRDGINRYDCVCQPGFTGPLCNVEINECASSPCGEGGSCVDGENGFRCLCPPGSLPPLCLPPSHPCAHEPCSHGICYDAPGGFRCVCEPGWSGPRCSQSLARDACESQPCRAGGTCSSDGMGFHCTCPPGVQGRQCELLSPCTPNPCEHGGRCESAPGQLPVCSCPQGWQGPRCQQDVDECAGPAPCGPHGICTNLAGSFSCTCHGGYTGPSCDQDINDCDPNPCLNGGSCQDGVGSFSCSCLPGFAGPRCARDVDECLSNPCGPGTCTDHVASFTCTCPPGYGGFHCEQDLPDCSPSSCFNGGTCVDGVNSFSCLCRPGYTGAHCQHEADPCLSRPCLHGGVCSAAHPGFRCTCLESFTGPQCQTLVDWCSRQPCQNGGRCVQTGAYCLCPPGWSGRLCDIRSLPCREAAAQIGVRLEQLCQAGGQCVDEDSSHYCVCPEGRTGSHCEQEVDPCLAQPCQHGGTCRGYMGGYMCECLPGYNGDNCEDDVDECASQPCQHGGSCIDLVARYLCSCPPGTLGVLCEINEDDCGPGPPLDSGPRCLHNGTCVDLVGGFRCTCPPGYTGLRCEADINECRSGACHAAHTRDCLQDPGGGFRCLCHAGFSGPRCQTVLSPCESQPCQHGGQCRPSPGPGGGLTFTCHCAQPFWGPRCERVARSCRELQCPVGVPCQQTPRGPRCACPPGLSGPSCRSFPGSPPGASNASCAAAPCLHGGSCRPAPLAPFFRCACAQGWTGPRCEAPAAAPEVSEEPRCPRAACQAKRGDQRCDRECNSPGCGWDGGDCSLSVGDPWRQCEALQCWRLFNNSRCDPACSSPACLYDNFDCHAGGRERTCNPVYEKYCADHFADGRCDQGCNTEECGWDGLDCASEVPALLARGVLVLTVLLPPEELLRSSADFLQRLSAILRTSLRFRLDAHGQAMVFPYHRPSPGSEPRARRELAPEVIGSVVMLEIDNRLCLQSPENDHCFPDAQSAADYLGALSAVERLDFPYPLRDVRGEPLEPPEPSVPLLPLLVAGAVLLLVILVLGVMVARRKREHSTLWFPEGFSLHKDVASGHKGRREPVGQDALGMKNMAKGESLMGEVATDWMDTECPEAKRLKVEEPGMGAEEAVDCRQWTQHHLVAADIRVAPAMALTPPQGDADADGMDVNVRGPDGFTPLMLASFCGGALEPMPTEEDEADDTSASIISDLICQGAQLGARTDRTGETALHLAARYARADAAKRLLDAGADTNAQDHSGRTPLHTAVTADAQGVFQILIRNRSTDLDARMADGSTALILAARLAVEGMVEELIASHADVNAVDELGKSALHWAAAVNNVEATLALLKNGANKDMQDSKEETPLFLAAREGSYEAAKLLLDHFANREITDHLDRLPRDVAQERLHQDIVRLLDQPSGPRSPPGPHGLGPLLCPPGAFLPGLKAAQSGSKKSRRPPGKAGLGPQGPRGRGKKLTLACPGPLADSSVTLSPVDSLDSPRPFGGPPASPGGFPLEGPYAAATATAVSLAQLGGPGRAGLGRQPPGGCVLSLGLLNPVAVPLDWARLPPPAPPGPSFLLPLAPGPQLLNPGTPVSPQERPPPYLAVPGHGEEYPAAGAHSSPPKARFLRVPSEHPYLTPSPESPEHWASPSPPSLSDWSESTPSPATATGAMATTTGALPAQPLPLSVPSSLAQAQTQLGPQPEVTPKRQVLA
Pro-neuregulin-1, membrane-bound isoform (Homo sapiens), sequence (Q02297 whole entry, looked up, the tested form may be a part, canonical isoform): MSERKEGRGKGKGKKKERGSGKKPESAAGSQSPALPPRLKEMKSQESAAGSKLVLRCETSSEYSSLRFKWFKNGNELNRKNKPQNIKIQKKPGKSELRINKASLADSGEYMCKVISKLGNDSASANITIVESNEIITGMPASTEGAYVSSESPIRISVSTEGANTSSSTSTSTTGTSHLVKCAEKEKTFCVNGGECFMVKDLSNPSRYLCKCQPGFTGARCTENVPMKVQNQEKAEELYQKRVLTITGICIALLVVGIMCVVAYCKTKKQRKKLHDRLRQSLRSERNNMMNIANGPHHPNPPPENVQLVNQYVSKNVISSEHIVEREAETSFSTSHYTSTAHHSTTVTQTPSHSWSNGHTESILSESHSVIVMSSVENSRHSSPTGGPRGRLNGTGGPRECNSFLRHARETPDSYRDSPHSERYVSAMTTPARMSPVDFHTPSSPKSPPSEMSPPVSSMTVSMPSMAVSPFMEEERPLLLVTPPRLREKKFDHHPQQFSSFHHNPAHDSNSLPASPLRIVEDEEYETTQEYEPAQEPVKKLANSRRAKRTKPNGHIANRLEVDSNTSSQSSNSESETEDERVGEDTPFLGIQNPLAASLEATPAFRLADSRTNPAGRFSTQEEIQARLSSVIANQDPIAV

Structure (SMILES) | composite z-score [1] | composite z-score [2] | composite z-score [3] | composite z-score [4] | composite z-score [5] | composite z-score [6] | composite z-score [7] | z-score [8] | composite z-score [9] | composite z-score [10] | composite z-score [11] | z-score [12] | z-score [13] | z-score [14] | composite z-score [15] | z-score [16] | composite z-score [17] | composite z-score [18] | composite z-score [19] | composite z-score [20]
CCOC(=O)C[C@H]1[C@H](OC(=O)c2ccc(-c3ccccc3)cc2)[C@@H](NC(=O)c2ccccc2)c2cc(OCCCO)ccc2N1C(=O)Cc1ccc(OC)cc1 | -0.287 | -0.0212 | -0.163 | 0.0185 | -0.639 | -0.31 | -0.198 | -0.304 (inactive) | -0.0166 | -0.374 | -0.719 | 0.883 (inactive) | -0.414 (inactive) | 1.45 (inactive) | 0.734 | 0.258 (inactive) | -0.192 | 0.23 | -0.712 | -0.21
CC(C)NC(=O)[C@@]1(Cc2ccccc2I)c2ccccc2C(=O)N(Cc2ccccc2Cl)[C@H]1c1ccc(CO)cc1 | 0.232 | 0.152 | 0.028 | 0.504 | 0.917 | 1.19 | 1.22 | -2.18 (inactive) | 0.237 | -0.0994 | 1.51 | 1.14 (inactive) | -0.199 (inactive) | 1.39 (inactive) | 2.59 | -0.406 (inactive) | -0.0441 | 0.607 | 1.08 | -0.0181
O=C1NC(=O)C2C1C=CC(C(O)C=Cc1ccc([N+](=O)[O-])cc1)N2Nc1ccc(Cl)cc1Cl (stereo not given) | 1.03 | 0.723 | 0.136 | 0.797 | 1.69 | 1.87 | 1.12 | 0.0592 (inactive) | 0.939 | 0.206 | 0.782 | -0.17 (inactive) | -1.23 (inactive) | -0.103 (inactive) | 2.47 | -2.27 (inactive) | 0.729 | -0.518 | 1.11 | 0.285
NC(=O)[C@@H]1[C@H]2C(=O)O[C@H](c3ccccc3)[C@H](c3ccccc3)N2[C@H](c2ccc(OCCO)cc2)[C@@]12C(=O)Nc1ccc(C#CC3=CCCCC3)cc12 | -0.342 | 0.18 | -0.125 | 1.18 | 1.23 | 1.11 | 1.16 | 1.15 (inactive) | 0.447 | -0.227 | 1.55 | 0.529 (inactive) | 0.544 (inactive) | 2.91 (inactive) | 2.08 | 1.69 (inactive) | 0.0209 | 1.35 | 0.951 | -0.0343
O=C1C2C=CC(C(O)c3ccc(-c4ccccc4)s3)N(Nc3ccccc3)C2C(=O)N1c1ccccc1 (stereo not given) | -0.288 | -0.109 | 0.198 | 0.44 | 1.61 | 2 | 1.33 | -2.89 (inactive) | 1.62 | -0.0618 | 1.26 | -0.307 (inactive) | 1.63 (inactive) | 0.355 (inactive) | 4.34 | -0.579 (inactive) | 0.0711 | 0.182 | 1.11 | -0.0565
Cc1ccc(S[C@]2(C(=O)O)CC(=O)N(C(C)C)[C@@H]2c2ccc(CO)cc2)cc1 | 0.125 | 0.552 | -0.172 | -0.0563 | -0.445 | -0.226 | 0.751 | -0.175 (inactive) | -0.735 | -0.189 | 1.21 | -1.54 (inactive) | -0.916 (inactive) | -0.963 (inactive) | -0.634 | 1.66 (inactive) | -0.0719 | 0.306 | -0.229 | -0.134
[N-]=[N+]=NCc1ccccc1[C@@H]1OC(c2ccc(OCCCO)cc2)=N[C@]1(CCS(=O)(=O)c1ccccc1)C(N)=O | 0.339 | 0.852 | 0.175 | 0.647 | 1.33 | 2.06 | 1.34 | 1.81 (inactive) | 1.71 | -0.165 | 1.56 | 1.16 (inactive) | -1.17 (inactive) | -0.325 (inactive) | 3.51 | 0.901 (inactive) | 0.308 | 0.888 | 1.08 | 0.388
C[N+](C)(C)CCCC[C@@H]1NC(=O)[C@@H]2C[C@H](C(=O)NCCCCCN)[C@H](c3ccc(O)cc3)N2C1=O | 0.419 | 0.896 | 0.0522 | 0.628 | 1 | 1.54 | 0.636 | -1.76 (inactive) | 1.19 | 0.266 | 1.53 | -4.09 (inactive) | -1.1 (inactive) | -0.978 (inactive) | 2.46 | 1.12 (inactive) | 0.79 | 1.01 | 1.09 | 0.239
CN1C(=O)C2C=CC(C(O)C=Cc3ccc([N+](=O)[O-])cc3)N(Nc3ccccc3)C2C1=O (stereo not given) | -0.283 | 0.617 | 0.0411 | 0.497 | 1.25 | 1.59 | 1.35 | 2.12 (inactive) | 0.998 | -0.132 | 1.51 | -0.131 (inactive) | -1.18 (inactive) | -0.656 (inactive) | 1.62 | -1.35 (inactive) | 0.0849 | 0.577 | 1.12 | -0.0372
C#CCNCc1ccccc1 | -0.443 | 0.0591 | -0.114 | 0.227 | 0.461 | -0.358 | 0.0262 | 0.938 (inactive) | -0.115 | -0.236 | -0.0993 | -0.514 (inactive) | -0.749 (inactive) | -0.157 (inactive) | -0.0541 | -0.276 (inactive) | -0.161 | 0.235 | 0.527 | -0.0435
